This passage reports growth inhibition results from PubChem BioAssay (NCI).

Test [1] can be described thus: NCI Yeast Anticancer Drug Screen. Data for the rad50 strain (AID 155).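 Also: 0% = growth of vehicle-only cultures of the same strain.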 Particulars: S. cerevisiae rad50 strain growth inhibition, stronger effect = higher value; at 50.0 µM unless noted. The gist of the method: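 Yeast carrying a defined DNA repair defect were exposed to test compounds, and growth was compared with vehicle-treated controls to give percent inhibition.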
Test [2] can be described thus: NCI Yeast Anticancer Drug Screen. Data for the mec2-1 strain (AID 157). Particulars: S. cerevisiae mec2-1 strain, stronger effect = higher value; at 50.0 µM unless noted. Put shortly:
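Growth inhibition is read against vehicle-treated controls after compound exposure of the mec2-1 yeast strain, which is defective in DNA damage repair or cell cycle control.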

Test [3] in a line: NCI Yeast Anticancer Drug Screen. Data for the sgs1 mgt1 strain (AID 161).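 Also: 0% = growth of cultures given vehicle only.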 Particulars: S. cerevisiae sgs1 mgt1 strain, stronger effect = higher value; at 50.0 µM unless noted. Put shortly:
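Compounds are added to genetically altered yeast, and growth is compared with cultures given vehicle alone to give percent inhibition.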

Test [4] can be described thus: NCI Yeast Anticancer Drug Screen. Data for the cln2 rad14 strain (AID 165).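 Also: 0% = growth equal to vehicle treated cultures.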 Particulars: S. cerevisiae cln2 rad14 strain, stronger effect = higher value; at 50.0 µM unless noted. Put shortly:
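Growth inhibition, relative to vehicle-treated controls, is the read-out. The test organism is a yeast strain with defined genetic alterations, cln2 rad14.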

The nature of test [5]: NCI Yeast Anticancer Drug Screen. Data for the bub3 strain (AID 167). Particulars: S. cerevisiae bub3 mutant strain, stronger effect = higher value; at 50.0 µM unless noted. Put shortly:
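Compounds were applied to a genetically altered yeast strain carrying a cell-cycle control defect. Growth inhibition was scored against vehicle-treated controls.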

Test [6] can be described thus: NCI Yeast Anticancer Drug Screen. Data for the mlh1 rad18 strain (AID 175). Particulars: S. cerevisiae mlh1 rad18 strain growth inhibition, stronger effect = higher value; at 50.0 µM unless noted. The gist of the method:
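Cells of a genetically altered yeast strain, deficient in DNA damage repair, were treated with compound. Their growth was then compared with that of vehicle-treated cultures to give inhibition.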

The structures appear in SMILES notation. Values joined by “and” are separate entries in the source; they are usually repeats but may differ in a detail not shown here. Identical values can stand only once. The panel holds about 79,000 compounds, 15% with a hit somewhere; the sample as a whole holds those more often. Values without a mark were called inactive. Active and inactive are the calls of the source. Rule as the data show it: active = growth inhibition above about 70%; inactive = the rest.

For `Cc1cc(C)c(CC(=O)c2ccccc2)c(C)c1`, the growth inhibition is 0% in test [1]; -9.5% in test [2]; -1.9% in test [3]; -32% in test [4]; 0.95% in test [5]; -5% in test [6].

Consider `COc1ccccc1/C=C\C#N`, for which the growth inhibition in test [1] was -9.2%; in test [2] it was -6.1%; in test [3], -6.45%; in test [4] it was -28%; in test [5] it was -29.2%; in test [6], -13.4%.

As for `O=C1CCCCC(=O)Nc2ccccc2N1`, the growth inhibition is -22.2% in test [1]; -15.8% in test [2]; -6.85% in test [3]; 0.9% in test [4]; -4.9% in test [5]; -20.8% in test [6].

With `O=C1CN(CCN2CC(=O)N(CN3CCOCC3)C(=O)C2)CC(=O)N1CN1CCOCC1`, the growth inhibition in test [1] is 9.55%; in test [2], 3%; in test [3], 2.6%; in test [4], 3.8%; in test [5] it was -16.1%; in test [6], 83.9% (active).

As for `CCCCCCC(=O)C/C(=N/NC(N)=S)C(=O)NC1C2CC3CC(C2)CC1C3` (centres undefined), the growth inhibition was -14.8% in test [1]; -19.2% in test [2]; -48.7% in test [3]; 29.4% in test [4]; -2.3% in test [5]; -34.5% in test [6].

As for `CCCCCCCCOC(=O)Nc1ccc(S(=O)(=O)NC2CCCCC2)cc1`, the growth inhibition is 7.05% in test [1]; -2.9% in test [2]; 14.1% in test [3]; 37.8% in test [4]; 10.8% in test [5]; 20.6% in test [6].

`CCOc1ccc(NC(N)=O)cc1`: the growth inhibition in test [1] is -44.5%; in test [2] it was -9.85%; in test [3] it was -14.5%; in test [4] it was -3.7%; in test [5], -2.55%; in test [6], 15.2%.

Consider `COC(=O)CC(C)N(c1ccc(Cl)c(Cl)c1)S(=O)(=O)c1ccc(C)cc1` (centres undefined), for which the growth inhibition in test [1] was 37.9%; in test [2], -0.15%; in test [3], 4.1%; in test [4], -19.1%; in test [5], -6.05%; in test [6] it was 11.1%.

Turning to `CCN(CC)CCNc1ccc(COC(=O)NC)c2sc3ccccc3c(=O)c12`, the growth inhibition is 3.9% in test [1]; -2.4% in test [2]; -8.3% in test [3]; -12.2% in test [4]; -17.4% in test [5]; -58.9% in test [6].

`NC(N)=NC(N)=Nc1cc(Cl)c(Cl)cc1Cl`: the growth inhibition in test [1] is 98.2% (active); in test [2], 99.5% (active); in test [3], 99.3% (active); in test [4], 98.8% (active); in test [5] it was 99.2% (active); in test [6] it was 99.3% (active).

Turning to `Cc1cccc(C)c1NC(=O)Nc1ccccc1C(N)=O`, the growth inhibition in test [1] is 4.85%; in test [2] it was 22.8%; in test [3], 35.5%; in test [4], -6.75%; in test [5] it was 17.1%; in test [6], -17.4%.

For `COc1cc(C(=O)N(C)C)cc(OC)c1OC`, the growth inhibition in test [1] is -1.25%; in test [2], 2.65%; in test [3], -6.6%; in test [4], 2.25%; in test [5], -4%; in test [6], 5.5%.

Turning to `Cc1ccc(S(=O)(=O)N/N=C/c2ccoc2)cc1`, the growth inhibition in test [1] was -32.1%; in test [2], -8.6%; in test [3], -17.1%; in test [4], -3.9%; in test [5] it was 4.45%; in test [6], -14.4%.

Turning to `CC(=O)NCC(=O)c1ccc([N+](=O)[O-])cc1`, the growth inhibition in test [1] is 16.6% and -14.7%; in test [2], -16.3% and -24.1%; in test [3], 13% and -0.95%; in test [4] it was -0.2% and 6.65%; in test [5] it was -6.95% and -17.6%; in test [6], 29.8% and -1.7%.

On to `O=S(=O)(Nc1cccc(O)c1)c1ccccc1`, for which the growth inhibition in test [1] is 6%; in test [2], -12.1%; in test [3], 6.8%; in test [4] it was 14.7%; in test [5], 3%; in test [6] it was 13.2%.

Turning to `CCOC(=O)C1CC2OC2CC1C(=O)OCC` (centres undefined), the growth inhibition is 0.55% in test [1]; -36.9% in test [2]; -15.2% in test [3]; 12.4% in test [4]; -1.9% in test [5]; -33.2% in test [6].

Take `CC(=O)NC1=NC(=O)/C(=C/c2ccccc2Cl)N1C`: the growth inhibition in test [1] is -45.7%; in test [2], -53.8%; in test [3], -10.9%; in test [4] it was 8%; in test [5], -8.85%; in test [6], 28.6%.

In the case of `O=c1[nH]c(Br)nc2c(N3CCCCC3)c[nH]c12`, the growth inhibition in test [1] was 12.7%; in test [2] it was -0.45%; in test [3] it was -7.2%; in test [4], 4.35%; in test [5] it was -3.05%; in test [6], 11.6%.

For `CS(=O)(=O)OCCN(CCOS(C)(=O)=O)c1cc(C(N)=O)c([N+](=O)[O-])cc1[N+](=O)[O-]`, the growth inhibition in test [1] was -5.05%; in test [2], 9.55%; in test [3], -11.7%; in test [4] it was -12.9%; in test [5], -0.35%; in test [6], 16.9%.
